Records with an inconclusive call do not appear. Calls of active or inactive are those of the source. Unless noted, calls follow the shape of the dose curve; as a rule, active = well fitted curve in the direction sought with a large enough effect in the repeat runs; inconclusive = weak or mixed curves; inactive = no such curve, though single readings can be large; an effect the other way counts as inactive or inconclusive.

Assay [1] can be described thus: A CellTox Green Cytotoxicity Assay to monitor cytotoxicity in HepG2 cells - 8 hour (AID 1224890). Also: nearly all actives have a fitted effect of over 45% in size. Also: potency is read from the fitted curve at half-maximal effect. Summed up: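 HepG2 cells were seeded together with the CellTox Green dye at 600 cells/well, left 5 h at 37 C/5% CO2, then given compounds in DMSO. Fluorescence from dye bound to dead-cell DNA was read repeatedly over 40 h of treatment at 37 C.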
The target in assay [2] is Estrogen receptor (Homo sapiens) (UniProt P03372). Put plainly: qHTS assay to identify small molecule antagonists of the estrogen receptor alpha (ER-alpha) signaling pathway using the BG1 cell line in the presence of 0.1 nM 17-beta-estradiol (AID 1259244). Also: nearly all actives have a fitted effect of over 50% in size. In outline:
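VM7Luc4E2 cells (endogenous full-length ER-alpha, stable 4xERE-luciferase) were grown 5 days in phenol red-free medium with charcoal-stripped FBS, then exposed 22 h at 37C to compounds plus 0.1 nM (final) 17beta-estradiol; ONE-Glo luminescence read-out.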
A general note: Quantitative high-throughput screening tests each substance at several concentrations.

The nature of assay [3]: qHTS assay to identify small molecule HDAC inhibitors (AID 1259364). Also: top concentration of the series differs between compounds; nearly all actives have a fitted effect of over 45% in size. In outline:
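Wild-type HCT-116 cells were plated overnight, exposed to compounds for 2 h at 37 °C, then given HDAC-Glo class I/II luminogenic reagent for 30 min at room temperature before luminescence was read.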

The nature of assay [4]: qHTS assay to identify small molecule HDAC inhibitors - cell viability counter screen (AID 1259365). Also: series mostly up to about 92 µM; nearly all actives have a fitted effect of over 50% in size. Summed up: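 Cytotoxicity was gauged in wild-type HCT-116 cells after a brief 2hr treatment with DMSO-dissolved compounds at 37C and 5% CO2, using CellTiter-Glo luminescence developed for 30min at room temperature.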
Assay [5] can be described thus: qHTS assay to identify small molecule agonists of the sonic hedgehog signaling (Shh) pathway - cell viability counter screen (AID 1259366). Also: nearly all actives have a fitted effect of over 50% in size. Also: potency is read from the fitted curve at half-maximal effect. In outline:
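Stable Gli1-Luc NIH/3T3 clone, 2,000 cells/well. Compound exposure 24hr at 37C. Read-out: CellTiter-Fluor fluorescence.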

Assay [6] can be described thus: qHTS assay to identify small molecule antagonists of the sonic hedgehog signaling (Shh) pathway - cell viability counter screen (AID 1259367). Also: nearly all actives have a fitted effect of over 55% in size. Also: potency is read from the fitted curve at half-maximal effect. In outline: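 NIH/3T3-derived Gli1-Luc reporter cells (2,000 per well) rested 4 hr at 37 C, then received DMSO compounds plus conditioned medium. After 23 hr of treatment, CellTiter-Fluor was added for 1 hr at 37C and fluorescence read.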

Assay [7] in a line: qHTS assay to identify small molecule agonists of the sonic hedgehog signaling (Shh) pathway (AID 1259368; calls by dose curve; also: series mostly up to about 92 µM; nearly all actives have a fitted effect of over 15% in size). Summed up:
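NIH/3T3-derived 3T3Gli1-Luc cells carrying a stably integrated Gli1 response element–firefly luciferase reporter were plated, left 4 hr at 37 C, then given compounds in DMSO for 24 hr. Luminescence was read 30 min after adding luciferase reagent.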

Assay [8] can be described thus: qHTS assay to identify small molecule antagonists of the sonic hedgehog signaling (Shh) pathway (AID 1259369; calls by dose curve; also: nearly all actives have a fitted effect of over 45% in size; also: potency is read from the fitted curve at half-maximal effect). In outline: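 NIH/3T3-derived 3T3Gli1-Luc cells with stably integrated Gli1-Luc reporter were preincubated 4hr at 37 C, then given compounds in DMSO plus Shh conditioned medium and incubated 24hr. Firefly luciferase luminescence read after 30min reagent at room temperature.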

The nature of assay [9]: qHTS assay to identify small molecule agonists of the androgen receptor (AR) signaling pathway in the presence of an antagonist - cell viability counter screen (AID 1259379). Also: nearly all actives have a fitted effect of over 25% in size. Also: potency is read from the fitted curve at half-maximal effect. Summed up: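 MDA-kb2 human breast carcinoma cells (stable MMTV-luciferase, AR/GR responsive) were seeded 3,000 cells/well, pre-incubated 5 hr at 37C without CO2, then given 3.0uM nilutamide and compounds at 15 concentrations for 16 hr. Viability was read by CellTiter-Fluor fluorescence.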

A short description of assay [10]: qHTS assay to identify small molecule agonists of the estrogen receptor beta (ER-beta) signaling pathway - cell viability counter screen (AID 1259380). Also: nearly all actives have a fitted effect of over 30% in size. Also: potency is read from the fitted curve at half-maximal effect. Summed up:
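ER-beta-UAS-bla HEK293T cells in medium with 2% charcoal-stripped FBS were preincubated 6 hr at 37C, dosed with compound in DMSO for 16 hr, then after the bla read, CellTiter-Glo was added for 30 min at room temperature; luminescence recorded.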

Assay [11] has as its target Androgen receptor (Homo sapiens) (UniProt P10275). Put plainly: qHTS assay to identify small molecule agonists of the androgen receptor (AR) signaling pathway in the presence of an antagonist (AID 1259381; calls by dose curve; also: nearly all actives have a fitted effect of over 15% in size). In outline: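 MDA-kb2 human breast carcinoma cells carrying an MMTV-luciferase reporter (AR- and GR-responsive) were treated with compounds at 15 concentrations plus 3.0uM final nilutamide for 16hr at 37C without CO2; luminescence was read after ONE-Glo addition.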

Assay [12] is described as follows: qHTS assay to identify small molecule antagonists of the estrogen receptor beta (ER-beta) signaling pathway - cell viability counter screen (AID 1259382). Also: nearly all actives have a fitted effect of over 55% in size. Also: potency is read from the fitted curve at half-maximal effect. Summed up:
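ER-beta-UAS-bla HEK293T cells (2,000/well, 2% charcoal-stripped FBS) were pre-incubated 6 hr at 37C, then given compound plus 1nM final 17-beta-estradiol for 16 hr. Viability was read in the same wells by CellTiter-Glo luminescence after 30 min at room temperature.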

For assay [13], the target named is Estrogen receptor (Homo sapiens) (UniProt P03372). Put plainly: qHTS assay to identify small molecule agonists of the estrogen receptor alpha (ER-alpha) signaling pathway in the presence of an antagonist (AID 1259383; calls by dose curve; also: top concentration of the series differs between compounds; nearly all actives have a fitted effect of over 15% in size). In outline: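 VM7Luc4E2 cells (endogenous full-length ER-alpha, 4×ERE-luciferase) were precultured 5 days in phenol red-free medium with 10% charcoal-stripped FBS, given 10.0nM ICI-182,780 (final), then treated with compounds at 15 concentrations for 22hr at 37C; luminescence read with ONE-Glo.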
Chain of Estrogen receptor (Homo sapiens) (P03372 whole entry, looked up): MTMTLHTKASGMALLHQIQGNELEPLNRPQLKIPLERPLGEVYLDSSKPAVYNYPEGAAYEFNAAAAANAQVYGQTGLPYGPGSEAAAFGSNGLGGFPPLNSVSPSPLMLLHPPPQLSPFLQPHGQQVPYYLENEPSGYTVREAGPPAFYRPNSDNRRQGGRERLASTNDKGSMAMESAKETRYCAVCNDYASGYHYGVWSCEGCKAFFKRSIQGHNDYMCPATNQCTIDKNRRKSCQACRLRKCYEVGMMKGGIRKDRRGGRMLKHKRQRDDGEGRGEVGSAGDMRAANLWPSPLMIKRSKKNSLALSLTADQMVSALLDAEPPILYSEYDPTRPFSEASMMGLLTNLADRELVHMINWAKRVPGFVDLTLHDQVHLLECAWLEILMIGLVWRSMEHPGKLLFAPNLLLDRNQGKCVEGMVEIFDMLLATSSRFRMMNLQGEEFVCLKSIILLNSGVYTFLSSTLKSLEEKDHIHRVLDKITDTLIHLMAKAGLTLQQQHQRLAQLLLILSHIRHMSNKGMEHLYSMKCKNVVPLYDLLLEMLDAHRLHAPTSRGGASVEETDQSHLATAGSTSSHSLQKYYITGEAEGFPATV

Assay [14] in a line: qHTS assay to identify small molecule agonists or antagonists of the thyroid stimulating hormone receptor (TSHR) signaling pathway - wild type cell line counter screen (AID 1259384; calls by dose curve). In outline:
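Wild-type HEK293 cells were plated 18 h at 37 C/5% CO2, pin-dosed with compound plus Ro20-1724 medium, held 30 min at room temperature, then given cAMP-d2 and anti-cAMP-cryptate; fluorescence was read after 1 h. Fifteen concentrations, triplicate.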

Assay [15] can be described thus: qHTS assay to identify small molecule antagonists of the androgen receptor (AR) signaling pathway using the MDA cell line in the presence of 0.5 nM R1881 - cell viability counter screen (AID 1259242). Also: nearly all actives have a fitted effect of over 45% in size. Summed up:
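MDA-kb2 cells (human breast carcinoma, stably carrying MMTV-luciferase reporter) were exposed to compounds with 0.5 nM R1881 (final) for 16 hr at 37C, 0% CO2; viability then read as live-cell protease fluorescence (CellTiter-Fluor, 30 min) in the same wells.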

In assay [16] the target is Estrogen receptor beta (Homo sapiens) (UniProt Q92731). Put plainly: qHTS assay to identify small molecule agonists of the estrogen receptor beta (ER-beta) signaling pathway (AID 1259377; active = well fitted activation curve with a large enough effect in the signal ratio in the repeat runs, not every such curve was filed as active; the % refers to the signal ratio). Summed up:
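Measured by fluorescence intensity from a B/G FRET beta-lactamase substrate (2 h, room temperature) in ER-beta-UAS-bla HEK293T cells treated with DMSO-dissolved compounds for 16 hr at 37C and 5% CO2.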

For assay [17] the target is unchanged. Put plainly: qHTS assay to identify small molecule antagonists of the estrogen receptor beta (ER-beta) signaling pathway (AID 1259378; active = well fitted inhibition curve with a large enough effect in the signal ratio in the repeat runs, not every such curve was filed as active; the % refers to the signal ratio). In outline:
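ER-beta-UAS-bla HEK293T (GripTite) cells in 2% charcoal-stripped FBS medium were preincubated 6 hr at 37C, dosed with compound, then stimulated with 1 nM E2 (final) for 16 hr; beta-lactamase reporter read by B/G FRET fluorescence after 2 hr substrate loading.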

The nature of assay [18]: qHTS assay to identify small molecule antagonists of the estrogen receptor alpha (ER-alpha) signaling pathway using the BG1 cell line in the presence of 0.1 nM 17-beta-estradiol - cell viability counter screen (AID 1259241). Also: nearly all actives have a fitted effect of over 40% in size. Summed up:
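Viability in VM7Luc4E2 cells after 22 hr compound exposure under 0.1 nM 17beta-estradiol stimulation, by CellTiter-Fluor.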

Assay [19] is described as follows: qHTS assay to identify small molecule phospholipidosis (PLD) inducers (AID 1259344; active = well fitted curve in the direction sought with a large enough effect; an effect the other way counts as inactive or inconclusive). In outline: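 HepG2 cells on collagen I, attached 4 h at 37 C, were co-treated with compound and LipidTOX Red dye for 24 h at 37 C, then fixed with paraformaldehyde plus Hoechst 33342 and imaged by high-content microscopy for phospholipid accumulation.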

Chain of Estrogen receptor beta (Homo sapiens) (Q92731 whole entry, looked up): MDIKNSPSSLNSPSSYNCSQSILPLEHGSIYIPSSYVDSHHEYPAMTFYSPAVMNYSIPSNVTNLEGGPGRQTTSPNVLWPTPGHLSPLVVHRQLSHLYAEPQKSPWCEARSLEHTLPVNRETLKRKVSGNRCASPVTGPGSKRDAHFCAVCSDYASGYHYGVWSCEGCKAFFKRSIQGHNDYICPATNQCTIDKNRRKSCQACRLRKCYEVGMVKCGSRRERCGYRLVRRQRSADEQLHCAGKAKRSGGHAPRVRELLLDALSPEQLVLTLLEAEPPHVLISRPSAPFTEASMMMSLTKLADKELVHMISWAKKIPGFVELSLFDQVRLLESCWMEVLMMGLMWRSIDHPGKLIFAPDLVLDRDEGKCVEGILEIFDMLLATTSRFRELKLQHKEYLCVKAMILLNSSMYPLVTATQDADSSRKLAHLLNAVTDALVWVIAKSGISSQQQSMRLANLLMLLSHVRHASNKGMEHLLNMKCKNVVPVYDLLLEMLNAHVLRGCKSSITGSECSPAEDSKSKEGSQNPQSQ
Chain of Androgen receptor (Homo sapiens) (P10275 whole entry, looked up): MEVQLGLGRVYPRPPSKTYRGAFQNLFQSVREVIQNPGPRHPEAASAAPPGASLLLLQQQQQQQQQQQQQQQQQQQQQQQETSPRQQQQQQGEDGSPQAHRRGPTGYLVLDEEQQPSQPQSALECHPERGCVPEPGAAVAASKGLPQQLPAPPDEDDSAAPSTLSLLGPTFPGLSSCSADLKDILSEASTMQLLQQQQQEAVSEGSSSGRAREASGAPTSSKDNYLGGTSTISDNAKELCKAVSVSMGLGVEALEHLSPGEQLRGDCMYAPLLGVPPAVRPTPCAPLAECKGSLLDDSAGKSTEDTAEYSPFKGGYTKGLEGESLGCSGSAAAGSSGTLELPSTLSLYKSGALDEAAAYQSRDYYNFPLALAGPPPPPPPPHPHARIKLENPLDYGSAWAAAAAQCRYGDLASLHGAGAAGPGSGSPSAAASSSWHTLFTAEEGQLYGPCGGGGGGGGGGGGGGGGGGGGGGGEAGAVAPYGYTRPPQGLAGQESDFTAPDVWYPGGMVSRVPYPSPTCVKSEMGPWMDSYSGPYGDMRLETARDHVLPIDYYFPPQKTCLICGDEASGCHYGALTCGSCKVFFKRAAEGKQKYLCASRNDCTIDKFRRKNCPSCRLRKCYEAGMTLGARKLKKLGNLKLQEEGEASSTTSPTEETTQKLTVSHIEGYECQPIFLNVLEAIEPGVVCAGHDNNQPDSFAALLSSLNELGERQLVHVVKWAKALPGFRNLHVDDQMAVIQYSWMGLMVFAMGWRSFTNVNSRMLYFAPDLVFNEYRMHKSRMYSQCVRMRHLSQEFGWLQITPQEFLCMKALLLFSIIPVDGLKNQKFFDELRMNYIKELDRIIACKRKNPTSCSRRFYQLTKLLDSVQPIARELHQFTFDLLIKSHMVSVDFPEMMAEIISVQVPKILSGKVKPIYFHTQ

As for `CN1CCCN(C(c2ccccc2)c2ccc(Cl)cc2)CC1` (centres undefined), the Potency result in assay [1], in assay [2], in assay [3], in assay [4], in [7] and in [11] was “inactive” in each case. Also, the Potency entry in assay [13] and in assay [14] was “inactive” throughout. The Potency is 15 µM (active) in [5]; 13.3 µM (active) in [6]; 5.96 µM (active) in assay [8]; 26.6 µM (active) in assay [9]; 13.3 µM (active) in assay [10]; 13.3 µM (active) in assay [12].

`CS(=O)(=O)c1ccc([C@@H](C[C@H]2CCC(=O)C2)C(=O)Nc2cnccn2)cc1Cl`: the Potency entry in assay [1], in assay [15], in assay [2], in assay [3], in assay [4] and in assay [5] was “inactive” in each case. Moreover, the Potency entry in assay [6], in [7], in [8], in assay [16], in assay [17] and in [9] was “inactive” each time. The Potency result in assay [10], in assay [12], in assay [13] and in assay [14] was “inactive” each time.

Turning to `Oc1ccc2c(c1)Cc1ccccc1-2`, the Potency result in assay [18], in assay [15], in assay [2], in assay [3], in assay [4] and in assay [5] was “inactive” each time. Also, the Potency entry in assay [6], in assay [7], in assay [9], in assay [12] and in assay [14] was “inactive” throughout.

As for `Nc1c(Cl)cc(Cl)cc1[N+](=O)[O-]`, the Potency result in assay [1], in assay [18], in assay [2], in [4], in assay [5] and in assay [6] was “inactive” in each case. In addition, the Potency result in [7], in assay [16], in assay [17], in assay [9], in assay [10] and in [11] was “inactive” throughout. The Potency result in assay [12], in assay [13] and in assay [14] was “inactive” each time.

Regarding `COc1cc(NCc2ccc3nc(N)nc(N)c3c2C)cc(OC)c1OC`, the Potency entry in [1], in assay [15], in assay [2], in assay [19], in assay [3] and in assay [4] was “inactive” throughout. For the same molecule, the Potency entry in [7], in assay [9], in [13] and in assay [14] was “inactive” throughout. For the same molecule, the Potency in assay [6] is 15 µM (active); in assay [10], 0.237 µM (active).

Regarding `CC(C)Cc1ccc(CC(=O)O)cc1`, the Potency in [1] is 21.3 µM (active). Besides, the Potency result in assay [18], in assay [19], in [3], in assay [4], in assay [5] and in [6] was “inactive” in each case. The Potency result in assay [7], in assay [16], in assay [9], in [10] and in assay [12] was “inactive” each time.

Take `CC(CN(CCN(CC(C)OCCO)CC(C)OCCO)CC(C)OCCO)OCCO` (centres undefined): the Potency result in assay [1], in assay [18], in [3], in [4], in assay [5] and in assay [6] was “inactive” throughout. Moreover, the Potency result in assay [7], in assay [8], in assay [10], in [12] and in assay [14] was “inactive” throughout. In addition, in assay [9], the Potency is 33.1 µM (active).

`CCCC(=O)OC(=O)CCC`: the Potency result in [1], in assay [18], in [4], in assay [6], in [7] and in assay [8] was “inactive” in each case. Further, the Potency entry in [16], in assay [17], in [9], in assay [10], in [12] and in [14] was “inactive” in each case.

The values above are taken from PubChem BioAssay (Tox21).
